TGFb SMAD3 inh – qHTS for Inhibitors of TGF-b. 410,000 compounds, 1.2% hits. Potency, µM (series often up to 46.1 µM), for the others: at the top dose activity, negative = inhibition, actives largely listed as inhibitors. HepG2 CAGA-GFP TGF-b/SMAD3 reporter, GFP fluorescence, 18 h; TGF-beta stimulated, 500 pg/mL final. AID 588855, 2011; further: on the % scale 0 is the no-effect control and ±100 the full control effect; nearly all actives have a fitted effect of over 65% in size
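HEPG2 CAGA-GFP reporter cells (1000/well, DMEM with 1% FBS) received compounds, then recombinant TGF-beta at 500 pg/mL final for 18 hours at 37 degrees C. Per-cell GFP summed per well was normalised to unstimulated and stimulated DMSO controls before curve fitting.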
KB-V1 MDR tox – qHTS assay for MDR1-selective chemotherapeutics: Primary screen using the drug-selected MDR subline cells KB-V1. KB-V1 MDR cells viability, CellTiter-Glo, 72 h. Potency, µM (highest dose often 46.1 µM), most hits filed as cytotoxic. 400,000 compounds, 3.4% hits. AID 1347076, 2019; further: on the % scale 0 is the no-effect control and ±100 the full control effect; nearly all actives have a fitted effect of over 60% in size
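In this primary screen, KB-V1 cells overexpressing P-gp are incubated with library compounds (lowest to highest concentration) for 72 h at 37 degrees C before a luminescent ATP viability read.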
HT1080-NT tox – qHTS for induction of synthetic lethality in tumor cells producing 2HG: qHTS for the HT-1080-NT fibrosarcoma cell line; HT-1080-NT fibrosarcoma viability, CellTiter-Glo ATP luminescence, 48 h; Potency, µM (highest dose often 46.1 µM), for inactives: at the top dose activity, negative = less viability, hits mostly cytotoxic; 360,000 compounds, 1.6% hits; AID 686970, 2013;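 further: NT is the 2HG producing partner of a matched IDH1 knockdown line; 0% = DMSO-treated cells and -100% = media-only wells without cells; nearly all actives have a fitted effect of over 55% in size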
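Luminescent CellTiter-Glo readout after 48 hours of compound exposure at 37 degrees C defined viability of HT-1080-NT cells. Activity was normalized to DMSO wells and cell-free media wells; concentration-response curves were fitted and assigned curve classes.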
HepG2 tox – qHTS for Inhibitors of TGF-b: Cytotox Counterscreen | HepG2 CAGA-GFP viability, ATP luminescence, 18 h | Potency, µM (titrated, usually from 46.1 µM), without a hit: at the top dose activity change, negative = cytotoxicity, hits mostly cytotoxic | 410,000 compounds, 0.76% hits
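HepG2 CAGA-GFP cells (1000/well, DMEM with 1% FBS) received compound, then TGF-beta at 500 pg/mL final, and were incubated 18 hours at 37 degrees C. Viability was read by CellTiter-Glo luminescence. Media-only wells were set as complete cell-killing and DMSO as no toxicity.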
KB-3-1 tox – qHTS assay for MDR1-selective chemotherapeutics: Primary screen using the parental adenocarcinoma cell KB-3-1 | KB-3-1 viability, CellTiter-Glo ATP luminescence, 72 h | Potency, µM (doses to about 46.1 µM), hits mostly cytotoxic | 400,000 compounds, 1.4% hits; further: on the % scale 0 is the no-effect control and ±100 the full control effect; nearly all actives have a fitted effect of over 60% in size
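72 h, 37 °C compound treatment of KB-3-1 parental cells; CellTiter-Glo added, 10 min, luminescence read. Data corrected against DMSO-only plates and normalized before curve fitting.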
HT1080 IDH1KD tx – qHTS for induction of synthetic lethality in tumor cells producing 2HG: qHTS for the HT-1080-IDH1KD cell line | HT-1080 IDH1 knockdown viability, ATP luminescence, 48 h | Potency, µM (series often up to 46.1 µM), for the others: top-dose activity, negative = toxicity, most hits filed as cytotoxic | 360,000 compounds, 2% hits | AID 686971, 2013;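 further: 0% = DMSO wells and -100% = cell-free medium wells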
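Using the IDH1-knockdown HT-1080 line run in the same batch and compound series as the NT line, viability after 48 h at 37 °C was determined by CellTiter-Glo luminescence and expressed as % activity.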
Active calls of the source: *; i = inactive; ? = inconclusive; · = no result shown; [ ] = dose if it differs, or a comment. Sampled rows, rich in hits. Any-hit rate of the full collection: about 6.6%. The call rests on the fitted dose curve; in most records, active means well fitted curve in the direction sought with a large enough effect; inconclusive means small, poorly fitted or top-dose-only effect, or another doubt; inactive means no such curve, though single readings can be large; an effect the other way counts as inactive or inconclusive. Potency means the concentration at half of the fitted maximal effect.

SMILES | TGFb SMAD3 inh | KB-V1 MDR tox | HT1080-NT tox | HepG2 tox | KB-3-1 tox | HT1080 IDH1KD tx
CCCCC[C@@H](C)N1C[C@H](COCc2ccccc2)Oc2cc(N3CCC[C@@H]3COC)ccc2S1(=O)=O | · | i | 2.0% | · | i | -3.5%
Cc1cc(C(=O)N/N=C/c2ccc([N+](=O)[O-])s2)c2ccccc2n1 | 10µM* | i | ? | -92.3% | ? | ?
COc1ccc(OC)c(Nc2ncnc3c2cnn3-c2cccc(Cl)c2)c1 | 1.6% | ? | · | -18.1% | ? | ·
Cc1onc(-c2ccccc2Cl)c1C(=O)OCC(=O)N1CCN(c2ccccc2)CC1 | -3.7% | 8.2µM* | 7.1% | 0.9% | i | -8.3%
CS(=O)(=O)Nc1cccc(C2=NN(C(=O)c3ccco3)C(c3ccco3)C2)c1 (centres undefined) | 3.7% | i | -0.5% | -9.6% | ? | -26.3%
CCc1ccc(/C=N/NC(=O)c2cc(C3CC3)nc3ccccc23)s1 | -6.6% | 5.17µM* | ? | -22.8% | 5.17µM* | 1.84µM*
COc1ccc([N+](=O)[O-])cc1NC(=O)Cc1ccc(C)cc1 | -5.8% | i | 13.2% | -15.5% | i | 11.2%
c1ccc(-c2csc3ncnc(N4CCc5ccccc5C4)c23)cc1 | ? | 16.4µM* | -9.9% | -16.8% | ? | -5.6%
COC(=O)C1(C)COP(=O)(Nc2ccc(OC)cc2)OC1 (centres undefined) | 3.0% | i | 10.8% | 16.5% | i | 3.1%
Cc1ccc(C2=CC(c3ccccc3F)n3c(nc4ccccc43)N2)cc1C (centres undefined) | ? | i | · | -6.2% | ? | ·
CCOC(=O)Cc1csc(NC(=O)Cc2ccccc2)n1 | -14.8% | ? | -7.4% | -1.8% | i | 12.3%
CC(=O)Nc1ccc(Nc2ncnc3c2cnn3-c2cccc(C)c2)cc1 | ? | 16.4µM* | -1.3% | -9.7% | i | -5.5%
COc1ccc(NC(=O)C(=O)NCC2CCCN2S(=O)(=O)c2cc(C)ccc2C)cc1 (centres undefined) | 0.0% | 5.8µM* | ? | -19.7% | 5.8µM* | 18.4µM*
COc1ccc(/C=N/Nc2nonc2N)c(OC)c1 | 2.2% | 4.11µM* | 2.0% | 1.0% | ? | 10.7%
Cc1ccc(-n2c(SCC(=O)c3c(N)n(C)c(=O)n(C)c3=O)nc3sc4c(c3c2=O)CCCC4)c(C)c1 | ? | 20.6µM* | -7.9% | -30.1% | ? | -0.4%
CCOC(=O)C1(Cc2cccc(OC)c2)CCN(C/C=C/c2ccc(OC)cc2)CC1 | -2.4% | ? | 13µM* | -23.5% | ? | ?
CCSc1nnc(NC(=O)c2cccc(S(=O)(=O)N(C)c3ccc(C)cc3)c2)s1 | -10.9% | 14.6µM* | 3.0% | -28.4% | i | 22.5%
COc1ccc(Br)cc1/C=N/NC(=O)c1ccco1 | -5.5% | i | -5.3% | 4.5% | i | 16.6%
O=C(c1ccco1)N1CCN(c2nc3ccccc3n3nnnc23)CC1 | 13.1% | i | 10.9% | 4.9% | i | 9.1%
Clc1ccc(Cn2ncc3c(NCCN4CCOCC4)ncnc32)cc1 | -19.4% | 20.6µM* | -8.4% | 3.2% | i | -1.3%[9.24 µM]
O=C(N/N=C/c1ccc(-c2ccccc2Cl)o1)c1ccccc1 | -0.1% | ? | -20.3% | -30.0% | ? | ?
CCCNC(=O)c1ccccc1NC(=O)c1ccccc1N(C)S(=O)(=O)c1ccc(C)cc1 | 0.0% | ? | ? | -21.4% | 18.4µM* | ?
COc1ccc(N(Cc2cccs2)C(=O)COc2cc(C)c(Cl)c(C)c2)cc1 | 15.8µM* | · | · | -28.3% | · | ·
COc1ccc(/C=N/NC(N)=S)cc1 | -3.8% | ? | ? | -1.0% | i | 22.3%
Cc1cc2c(cc1C)N[C@]1(C[C@H]3CCCC(=O)N4CC[C@@H](C1)[C@@H]34)C(=NC1CCCCC1)N2 | ? | i | · | -26.8% | i | ·
SMILES | TGFb SMAD3 inh | KB-V1 MDR tox | HT1080-NT tox | HepG2 tox | KB-3-1 tox | HT1080 IDH1KD tx
COc1ccc(C2/C=C\CN(C(=O)c3ccccc3)C(C)C(=O)N2Cc2ccc(F)cc2)cc1 (centres undefined) | -24.5% | · | · | -14.2% | · | ·
CCCCCC(=O)N1C[C@@H](O)[C@H](n2cc(-c3ccc(F)cc3)nn2)C[C@@H]1c1ccc(C)cc1 | 17.8µM* | i | -5.4% | -30.7% | i | -11.1%
CC1CN(S(=O)(=O)c2cc(C(=O)NCc3ccncc3)ccc2Cl)CC(C)O1 (centres undefined) | 3.2% | i | -0.6% | -1.3% | i | -0.5%
Cc1cc(NCc2ccccn2)n2nc(C)c(-c3ccccc3)c2n1 | 11.2µM* | i | ? | -34.8% | i | -13.8%
Cc1oc2ccc(O)c(CN3CCCCCC3)c2c1C(=O)Nc1cccc(C(F)(F)F)c1 | ? | · | · | 12.6µM* | · | ·
CCCC/C(=N\NC(=O)c1ccc(Br)o1)c1ccccc1 | 21.2% | i | 17.8% | 17.4% | i | 15.3%
CC(=O)N(Cc1ccc(F)cc1)C1=C(NCCc2ccccc2)C(=O)c2ccccc2C1=O | ? | ? | 5.8µM* | 3.98µM* | 8.2µM* | 5.17µM*
CC1=C(c2ccc(Cl)cc2)S(=O)(=O)NC1=NCCCN1CCN(c2cc(C)ccc2C)CC1 | -28.2% | · | · | -38.0% | · | ·
COc1ccc(-c2cc(C(=O)N(C)Cc3ccccc3F)c3ccccc3n2)cc1OC | -7.2% | 16.4µM* | -12.8% | -24.5% | i | -19.5%
CC1CCN(c2c(NCc3ccc(C(=O)N4CCc5ccccc54)cc3)c(=O)c2=O)CC1 | ? | i | 5.17µM* | 1.5% | 1.64µM* | 4.11µM*
O=C(O)c1ccc(N/N=C/c2ccc(-c3ccccc3)cc2)cc1 | -10.6% | i | 16.4µM* | -12.1% | ? | 10.3µM*
CN(Cc1cccs1)C(=O)C1CCN(S(=O)(=O)c2ccccc2)CC1 | 4.8% | i | -1.0% | -10.1% | i | -1.3%
COc1ccc(CCNC(=O)c2ccc3c(c2)CCN3S(C)(=O)=O)cc1 | -18.7% | i | · | -13.5% | i | ·
Cc1ccc(S(=O)(=O)N2CCCCC2CCNC(=O)C(=O)NCc2ccccc2)cc1 (centres undefined) | -20.2% | 4.11µM* | 7.31µM* | -3.0% | 3.66µM* | 6.51µM*
Cc1ccc2cc(C3CC(c4ccco4)=NN3S(=O)(=O)c3ccccc3)c(Cl)nc2c1 (centres undefined) | 2.5% | i | -14.9% | -11.2% | ? | -25.2%
CCOC(=O)c1ccc(NC(=O)CSc2nccn2-c2ccc(OCC)cc2)cc1 | ? | i | · | -41.1% | i | ·
C#CC(=O)N(c1cc(OC)ccc1OC)C(C(=O)NC1CCCC1)c1cccs1 (centres undefined) | ? | ? | 0.0731µM* | -83.4% | 14.6µM* | 0.731µM*

Compound activity as filed in PubChem.
